PubChem BioAssay AID932 (The Scripps Research Institute Molecular Screening Center, 2007)
Among all 200,000 compounds or so, about 5,100 (2.5%) were called active. This excerpt belongs to a sample that is enriched for actives. A number with no mark means an inactive call.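 The calls were made as follows: active = activation above the screen-wide mean activation plus 3 SD (cut at about 130% in these data); inactive = the rest.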

Assay: potentiators of IFN-gamma driven STAT1 reporter – cell-based, HTS, luciferase reporter, primary screen (AID 932);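 also: raw ratio to IFN-gamma control signal so 100% means no change and 0% no light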
Details: NIH 3T3 STAT1-luciferase reporter, luminescence, at 5.5 µM, active compounds read high, 100% = IFN-gamma alone, no compound

Structure (SMILES)	activation (% of control)
COc1cc(N=Cc2c(O)[nH]c3ccccc23)cc(OC)c1OC	115%
Cc1ccc(COc2ccc(C(=O)NN)cc2)cc1	116%
CCn1c(C)nc2cc(C(=O)NNS(=O)(=O)c3ccc(C)cc3C)ccc21	95%
CSc1ccc(/C=N/NC(=O)c2cccc(Cl)c2)cc1	150% (active)
OCCC1CN(Cc2cnc(-c3ccccc3)s2)CCN1CCc1ccccc1 (stereo not given)	100%
COc1ccccc1Oc1nc(-c2cccnc2)nc2ccccc12	102%
O=C(COC(=O)c1ccccn1)Nc1cccc2ccccc12	103%
O=C1CN(C(=O)COC(=O)c2cnc(Cl)c(Cl)c2)c2ccccc2N1	92.8%
O=C(O)c1ccc(NC(=O)C2CCCCC2)cc1	99.3%
O=C(Nc1ccc(Cl)cn1)c1ccc2c(c1)OCCO2	74.1%
CC(=O)c1cnc(SCCN2C(=O)c3ccccc3C2=O)nc1C	95.5%
c1ccc(CN=C2Nc3ccccc3CS2)nc1	135% (active)
Cn1c(SCC(=O)NC2CCCCC2)nnc1-c1ccc(N)cc1	101%
COc1ccc2nc(NC(=O)[C@@H]3CCCN3C(=O)c3cccs3)sc2c1	103%
Cc1ccc(SCC(=O)c2sc(-c3ccccc3)nc2C)cc1	102%
CCOC(=O)C1(Cc2ccc(Cl)cc2)CCN(C(=O)C2=NNC(=O)CC2)CC1	96.4%
Cc1ccc(C(=O)NC2CCN(C(=O)N3CCOCC3)CC2)cc1	98.8%
COc1cccc(-c2nc3cc(C)ccc3o2)c1	106%
CCOc1ccc2nc(Nc3nc4ccc(NC(C)=O)cc4s3)sc2c1	106%
CCCC(=O)Nc1nnc(-c2ccccc2)o1	103%
CC1CCN(C(=S)c2ccc(-c3ccc(Cl)cc3Cl)o2)CC1	85.7%
Cc1nn(-c2ccccc2)c2c1C(c1cccc([N+](=O)[O-])c1)N(c1ccccc1)C(=O)N2 (stereo not given)	97.4%
O=C(NCc1ccccn1)Nc1ccc(F)cc1	108%
CC1(C)CC(=O)C2=C(C1)Nc1cc(C(=O)c3ccccc3)ccc1NC2c1ccccn1 (stereo not given)	104%
COc1cc(SC)ccc1C(=O)Nc1nc(C)cs1	12.9%

Structure (SMILES)	activation (% of control)
COc1cc(C(=O)N2C(=O)c3cccc(N)c3C2=O)cc(OC)c1OC	104%
CN1C(=O)c2ccc(NC(=O)C3CCCCC3)cc2C1=O	99.6%
COC(=O)c1ccc(-n2cnc3ccccc32)nc1	129% (active)
O=C(CN1CCSCC1)N/N=C/c1ccc(Cl)cc1	107%
NS(=O)(=O)c1ccc(Nc2nc(-c3ccccc3)cs2)cc1	131% (active)
[O-][n+]1onc2c1CCc1[nH]c(-c3ccccc3)nc1-2	101%
CN(CC(=O)Nc1ccccc1[N+](=O)[O-])Cc1ccc(Br)cc1	97.7%
CC(C)C(NC(=O)c1ccc(Cl)cc1)C(=O)O (stereo not given)	110%
COc1ccc(/C=N/Nc2nc3ccccc3o2)cc1OC	153% (active)
COc1ccc(CN2CCCC(CNC(=O)c3ccc(F)cc3)C2)cc1OC (stereo not given)	97.8%
Cc1ccc(-n2c(C)cc(C(=O)CSc3nnc4ccccn34)c2C)cc1	150% (active)
COc1ccc(CS(=O)/C(Cl)=C(/Cl)C(=O)Nc2ccc(OC)nc2)cc1 (stereo not given)	279% (active)
CNC(=O)NC(=O)CSc1nnc(-c2ccc(F)cc2)n1CC1CCCO1 (stereo not given)	103%
COc1ccc(NC(=O)c2ccc(OC)cc2)cc1	140% (active)
COc1ccc(Nc2nc(-c3ccccc3)cs2)cc1	142% (active)
COc1ccc(C(=O)NCc2nnc(SCCOc3ccccc3)n2C)cc1	102%
Cc1ccc(NC(=O)Cn2c(=O)n(CCC(=O)NC3CCN(Cc4ccccc4)CC3)c(=O)c3ccccc32)cc1	101%
CC(C)OC(=O)Cn1nc(C(F)(F)F)c2c1CCCC2	96.5%
Cc1ccnc(NC(=O)c2ccoc2C)c1	127%
Cc1ccccc1-n1cc(CNC(=O)CC2C(=O)NCCN2C/C=C/c2ccccc2)cn1 (stereo not given)	100%
O=C(NC1CC1)c1cccc(Br)c1	98.5%
O=C(CN1CCCCC1)Nc1ccccc1Cl	103%
CC(Nc1nc(N2CCN(CCO)CC2)nc2ccccc12)c1ccccc1 (stereo not given)	106%
CCc1c(C)sc(NC(=O)/C=C/c2ccc3c(c2)OCO3)c1C(=O)OC	96.1%
COc1ccc(OC)c(/C=C/C(=O)OCC(=O)Nc2ccc3c(c2)OCCO3)c1	98.4%
